An excerpt weighted towards active compounds, which were near 19% of everything screened.
HT1080-NT tox: kills 2HG-producing HT-1080-NT fibrosarcoma cells | Potency, µM (titrated, usually from 46.1 µM), for the others: at the highest dose activity, negative = less viability, actives largely listed as cytotoxic | 360,000 tested, 1.6% active | HT-1080-NT fibrosarcoma viability, CellTiter-Glo ATP luminescence, 48 h;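 also: NT is the 2HG producing partner of a matched IDH1 knockdown line; potency is read from the fitted curve at half-maximal effect; 0% = DMSO-treated cells and -100% = media-only wells without cells; nearly all actives have a fitted effect of over 55% in size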
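Viability of the 2HG-overproducing fibrosarcoma line after 48 hours of compound exposure at 37 degrees C was determined by luminescence with CellTiter-Glo, and concentration-effect curves were then fitted and categorized.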
TDP1 cell noCPT: qHTS for Inhibitors of human tyrosyl-DNA phosphodiesterase 1 (TDP1): qHTS in cells in absence of CPT | DT40 Tdp1-/- hTDP1 cells, no CPT, ATP luminescence, 48 h | Potency, µM (top dose mostly 46.2 µM), without a hit: at the top dose activity change, negative = growth inhibition, actives largely listed as inhibitors | 420,000 tested, 15% active | AID 686978, 2013; also: potency is read from the fitted curve at half-maximal effect; nearly all actives have a fitted effect of over 55% in size
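Stably hTDP1-transfected Tdp1-null chicken DT40 cells were treated with library compounds minus camptothecin and grown for at least 48 hr at 37 °C, after which cellular ATP was quantified by luminescence.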
HT1080 IDH1KD tx: kills HT-1080 cells with IDH1 knockdown; Potency, µM (titrated, usually from 46.1 µM), for inactives: at the highest dose activity, negative = toxicity, usual class: cytotoxic; 360,000 tested, 2% active; HT-1080 IDH1 knockdown viability, ATP luminescence, 48 h; AID 686971;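 also: potency is read from the fitted curve at half-maximal effect; 0% = DMSO wells and -100% = cell-free medium wells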
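In this qHTS, HT-1080 cells depleted of IDH1 are exposed for 48 h at 37 °C to compound titrations. Toxicity is scored from CellTiter-Glo luminescence, with DMSO as full viability and medium alone as none.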
ELG1 DNA repair: blocks ELG1-dependent DNA repair in HEK293T cells. HEK293T ELG1-luciferase reporter, luminescence, 16 h; DNA damage induced by 5-fluorouridine. Potency, µM (top dose mostly 46.1 µM), without a hit: at the top dose activity change, negative = inhibition, hits mostly inhibitors. 330,000 tested, 2.3% active. AID 504467; also: potency is read from the fitted curve at half-maximal effect; nearly all actives have a fitted effect of over 55% in size
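HEK293T cells expressing luciferase-tagged ELG1 (2,000/well) received 5-Fluorouridine plus compound or DMSO for 16 hr at 37 °C. Luciferase was read by ONE-Glo luminescence after 30 min at room temperature.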
IL-1B inflam inh: inflammasome signaling inhibition, IL-1 beta readout. THP-1 LPS/ATP IL-1B secretion, AlphaLISA, 16 h; active compounds read low. activity change, % at 57.5 µM. 360,000 tested, 4.7% active. AID 743279; in the data active = activity change below about -50%; inconclusive = mostly about -30% to -49%
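Secreted IL-1B measured by AlphaLISA bead assay after 16 h compound exposure of THP-1 cells; compounds (final up to 57.5 uM) added 1 h before LPS (250 ng/mL) and ATP (1.25 mM) stimulation; lower signal means less secretion.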
DT40 TDP1 CPT: growth inhibition of DT40 Tdp1-/-;hTDP1 cells with camptothecin (screen for TDP1 inhibitors); chicken DT40 Tdp1-/-;hTDP1 cells + 20 nM CPT, ATP luminescence, 48 h; Potency, µM (doses to about 46.2 µM), for the others: top-dose activity change, negative = growth inhibition, hits mostly inhibitors; 420,000 tested, 12% active; also: potency is read from the fitted curve at half-maximal effect; nearly all actives have a fitted effect of over 55% in size
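Chicken DT40 Tdp1-/- cells complemented with human TDP1, 400 cells/well, exposed to compounds plus 20 nM camptothecin for at least 48 h at 37 C; viability read as ATP content by CellTiter-Glo luminescence.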
An asterisk follows results filed as active; ? = inconclusive; / = not tested or not shown; ! = a repeat was not active. Unless noted, calls follow the shape of the dose curve; as a rule, active = well fitted curve in the direction sought with a large enough effect; inconclusive = small, poorly fitted or top-dose-only effect, or another doubt; inactive = no such curve, though single readings can be large; an effect the other way counts as inactive or inconclusive. Unless noted, % is scaled to controls: 0 for no effect and ±100 for the full control effect.

SMILES | HT1080-NT tox | TDP1 cell noCPT | HT1080 IDH1KD tx | ELG1 DNA repair | IL-1B inflam inh | DT40 TDP1 CPT
CCOC(=O)c1sc(NC(=O)CSc2n[nH]c(-c3ccccc3)n2)c(C#N)c1C | ? | ? | ? | ? | -16 | 12µM*
CN(Cc1ccccc1)C(=O)c1cccc(NC(=O)Cc2cccc(NC(=O)C3CCN(C(=O)C4CCC4)CC3)c2)c1 | 0% | ? | 3% | / | -21 | ?
Cc1cccc(-c2noc(CN(C(=O)/C=C/c3ccccc3Cl)C(C)C)n2)c1 | -3% | ? | ? | -25% | -10 | 18µM*
CCc1ccc(-c2nc(CS(=O)CC(=O)NCCc3ccc(C)cc3)c(C)o2)cc1 (stereo not drawn) | / | ? | / | / | / | 23µM*
CCOC(OCC)P(=O)(O)CCCNCc1ccc(Cl)c(Cl)c1 | / | ? | / | / | / | -1%
CCC1=C(c2ccc(OC)cc2)CCC(C(=O)O)C1C (stereo not drawn) | -5% | -18% | -21% | / | 14 | -10%
O=C(NCc1ccc(OC(F)(F)F)cc1)c1ccc2c(c1)S(=O)(=O)c1ccccc1C2=O | -10% | 15µM* | -12% | / | -28 | 23µM*
CC(C)c1cccc(-c2csc(C(O)c3cccc(Cl)c3)n2)c1 (stereo not drawn) | ? | 21µM* | ? | / | 10 | 23µM*
Cc1ccc(NC(=O)COc2ccc(N(C)C(=O)C(C)(C)C)cc2)cc1S(=O)(=O)N1CCCCC1 | -18% | 2.3µM* | -14% | 8.2µM* | -7 | 8.2µM*
O=C(/C=C/c1ccc(F)cc1)NC(=S)Nc1ccccc1C(=O)NC1CCCCC1 | 2% | 13µM* | 4% | 18% | -2 | 16µM*
COc1ccccc1NC(=O)c1cc2c(CO)cnc(C)c2oc1=Nc1cc(OC)c(OC)c(OC)c1 | -25% | -11% | -7% | 1% | 57 | 1%
O=c1c(CCc2ccccc2)nc2cnc(N3CCNCC3)nc2n1-c1ccccc1 | / | 5% | / | / | / | -27%
NC(=O)c1c(/N=C/c2cccs2)sc2c1CCCC2 | 9% | 3.7µM* | 1% | ? | 0 | 3.7µM*
CC(C)NC(=O)C1CCN(C(=O)c2cc3sccc3n2Cc2ccc(Cl)cc2)CC1 | / | 1.5µM* | / | / | / | 1.6µM*
COc1ccc(S(=O)(=O)N(C)C)cc1NC(=O)CCNC(=O)c1ccco1 | 9% | 0% | 15% | -5% | 0 | -8%
CN(CC(=O)Nc1cccc(C(F)(F)F)c1)Cc1ccccc1 | 1% | 9.2µM* | 5% | 10% | ? | ?
O=C(Cc1ccc(Cl)cc1)OCC(=O)N1CCCCCC1 | 0% | -22% | 0% | 2% | -6 | -21%
Fc1ccc(-c2nc3c4ccccc4ccn3c2Cc2cccc(Cl)c2)cc1 | -34% | 16µM* | -23% | / | 37 | 16µM*
Cn1c(Oc2ccc(Cl)cc2)c(C=O)c2ccccc21 | ? | 26µM* | ? | 12µM* | -95* | ?
COc1cc(NC(=O)CN2C(=O)C(c3ccccc3)=NC23CCCCCC3)cc(OC)c1 | -3% | -37% | -10% | ? | ? | -23%
CCOC(=O)c1sc(NC(=O)c2cccc(S(=O)(=O)N(CC)CC)c2)cc1C | ? | 4.6µM* | ? | 11% | 21 | 2.6µM*
Cn1c(-c2ccccc2)cc2ccccc21 | -1% | -23% | 8% | 13% | 2 | -23%
CNC(=S)N/N=C/c1ccccc1OCC(=O)O | 19% | -9% | 8% | 0% | 22 | 0%
CCCN1CCN(c2ncc3c(n2)CCN(Cc2ccc(OC)c(OC)c2OC)C3)CC1 | / | 18µM* | / | / | / | ?
Cc1ccc2cc(C)c(N3CCN(c4ccccn4)CC3)nc2c1 | -1% | ? | 1% | ? | ? | 18µM*
